Measured values taken from PubChem BioAssay (Tox21).
Inconclusive results are not listed. The source made the active and inactive calls. Unless noted, calls follow the shape of the dose curve; as a rule, active = well fitted curve in the direction sought with a large enough effect in the repeat runs; inconclusive = weak or mixed curves; inactive = no such curve, though single readings can be large; an effect the other way counts as inactive or inconclusive.

Experiments:
[1] = qHTS assay to identify small molecule antagonists of the thyroid receptor (TR) signaling pathway - cell viability counter screen (AID 743064); also: nearly all actives have a fitted effect of over 50% in size
Procedure, shortened: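 GH3.TRE-Luc cells, 4 h pre-plating; cpd + T3 1 nM final; 37 °C 23.5 h; CellTiter-Fluor 30 min; fluorescence read.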

[2] = tested on: thyroid hormone receptor (rat, GH3 cells); experiment: qHTS assay to identify small molecule agonists of the thyroid receptor (TR) signaling pathway (AID 743066; calls by dose curve)
[3] = target: Estrogen receptor (Homo sapiens) (UniProt P03372); experiment: qHTS assay to identify small molecule antagonists of the estrogen receptor alpha (ER-alpha) signaling pathway (AID 743069; active = well fitted curve in the direction sought with a large enough effect in the signal ratio in the repeat runs, not every such curve was filed as active; the % refers to the signal ratio)
Procedure, shortened: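 ER-alpha-UAS-bla GripTite HEK293 line; 2% charcoal-stripped FBS overnight; plated, 4 hr 37C/5% CO2; cpd in DMSO + 17beta-estradiol, 18 hr 37C; LiveBLAzer B/G FRET substrate 2 hr RT; fluorescence intensity.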

[4] = qHTS assay to identify small molecule antagonists of the estrogen receptor alpha (ER-alpha) signaling pathway - cell viability counter screen (AID 743074; calls by dose curve;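 also: HEK293 cells carrying ER-alpha-UAS-bla reporter stimulated with 17beta-estradiol; nearly all actives have a fitted effect of over 45% in size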)
[5] = target: Estrogen receptor (Homo sapiens) (UniProt P03372); experiment: qHTS assay to identify small molecule agonists of the estrogen receptor alpha (ER-alpha) signaling pathway (AID 743075; calls by dose curve;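 also: HEK293 GripTite cells with ER-alpha and UAS-driven beta-lactamase reporter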)
[6] = target: Estrogen receptor (Homo sapiens) (UniProt P03372); experiment: qHTS assay to identify small molecule agonists of the estrogen receptor alpha (ER-alpha) signaling pathway using the BG1 cell line (AID 743079); also: nearly all actives have a fitted effect of over 20% in size
[7] = qHTS assay to identify small molecule antagonists of the estrogen receptor alpha (ER-alpha) signaling pathway using the BG1 cell line (AID 743080; calls by dose curve;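 also: BG1 cells stimulated with 17beta-estradiol alongside compound; series mostly up to about 70 µM; nearly all actives have a fitted effect of over 25% in size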)
Procedure, shortened: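 After 5 days in phenol-red-free 10% charcoal-stripped FBS medium, BG1-Luc-4E2 cells were seeded, left 24 h at 37 C, co-treated with compounds and 17beta-estradiol for 21.5 h, then assayed for viability and luciferase.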

[8] = qHTS assay to identify small molecule antagonists of the estrogen receptor alpha (ER-alpha) signaling pathway using the BG1 cell line - cell viability counter screen (AID 743081);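 also: compound given together with 17beta-estradiol as the ER stimulus; series mostly up to about 70 µM; nearly all actives have a fitted effect of over 45% in size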
Aromatase (Homo sapiens) = Aromatase (Homo sapiens) (UniProt P11511); experiment: qHTS assay to identify aromatase inhibitors (AID 743083); also: series mostly up to about 70 µM; nearly all actives have a fitted effect of over 55% in size
[9] = qHTS assay to identify aromatase inhibitors - cell viability counter screen (AID 743084);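 also: cells stimulated with testosterone during compound exposure; nearly all actives have a fitted effect of over 55% in size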
[10] = target: Aryl hydrocarbon receptor (Homo sapiens) (UniProt P35869); experiment: qHTS assay to identify small molecule that activate the aryl hydrocarbon receptor (AhR) signaling pathway (AID 743085);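 also: HG2L7.5c1 human HepG2 liver cells with stably integrated DRE-driven firefly reporter; series mostly up to about 70 µM; nearly all actives have a fitted effect of over 15% in size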
Procedure, shortened: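 Luminescence read-out: ONE-Glo reagent, 30 min at room temperature, in HG2L7.5c1 HepG2 reporter cells treated 24 h at 37C. Viability was measured beforehand by CellTiter-Fluor fluorescence after 30 min at 37C.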

[11] = qHTS assay to identify small molecule that activate the aryl hydrocarbon receptor (AhR) signaling pathway - cell viability counter screen (AID 743086);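 also: HepG2 liver cells carrying the AhR DRE luciferase reporter; series mostly up to about 70 µM; nearly all actives have a fitted effect of over 45% in size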
Procedure, shortened: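 Cytotoxicity counter screen: CellTiter-Fluor signal (30 min, 37 C) in 4000 HepG2 cells/well carrying the DRE-luciferase reporter, following 24 h compound exposure at 37 C.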

[12] = qHTS assay to identify small molecule antagonists of the peroxisome proliferator-activated receptor gamma (PPARg) signaling pathway - cell viability counter screen (AID 743194); also: nearly all actives have a fitted effect of over 55% in size
Procedure, shortened: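 Viability was measured as CellTiter-Glo luminescence in GeneBLAzer PPARg UAS-bla HEK293H cells. These cells had been exposed 17 h at 37 C to compounds together with rosiglitazone at 50 nM final, with the beta-lactamase readout taken in the same wells.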

[13] = qHTS assay for small molecule agonists of the antioxidant response element (ARE) signaling pathway - cell viability counter screen (AID 743203; calls by dose curve; also: nearly all actives have a fitted effect of over 55% in size)
Procedure, shortened: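 HepG2 cells carrying ARE-driven beta-lactamase; 2,000 cells/well; 5 hrs plating; compound pinned from DMSO; 16 hrs 37C/5% CO2; CellTiter-Glo added; 30 min RT; luminescence.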

[14] = qHTS assay for small molecule activators of the heat shock response signaling pathway - cell viability counter screen (AID 743209); also: nearly all actives have a fitted effect of over 50% in size
Procedure, shortened: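 Luminescence from CellTiter-Glo, added after the beta-lactamase FRET read, gave the viability signal. Cells were HSE-bla HeLa treated with DMSO-dissolved compounds for 5 h at 37 C following overnight plating.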

[15] = target: Peroxisome proliferator-activated receptor gamma (Homo sapiens) (UniProt P37231); experiment: qHTS assay to identify small molecule agonists of the peroxisome proliferator-activated receptor gamma (PPARg) signaling pathway (AID 743094; active = well fitted activation curve with a large enough effect in the signal ratio in the repeat runs, not every such curve was filed as active; the % refers to the signal ratio)
Procedure, shortened: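 Beta-lactamase FRET fluorescence was the read-out after a 1 h room-temperature substrate step, following 17 h compound treatment at 37C of HEK293H cells expressing a UAS-driven bla reporter responsive to PPARg.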

[16] = qHTS assay for small molecule agonists of the antioxidant response element (ARE) signaling pathway (AID 743202; active = well fitted activation curve with a large enough effect in the signal ratio in the repeat runs, not every such curve was filed as active; the % refers to the signal ratio)
Procedure, shortened: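 Quantitative high-throughput format in HepG2 cells bearing an integrated ARE-beta-lactamase reporter. Compound exposure lasted 16 h at 37 C, and fluorescence was read 2 h after adding LiveBLAzer B/G substrate at room temperature.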

[17] = qHTS assay for small molecule activators of the heat shock response signaling pathway (AID 743210; active = well fitted activation curve with a large enough effect in the signal ratio in the repeat runs, with a control signal flat, not every such curve was filed as active; the % refers to the signal ratio;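 also: HeLa cells with beta-lactamase reporter driven by heat shock elements; series mostly up to about 63 µM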)
Procedure, shortened: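 HeLa HSE-bla cells, overnight plating; cpd in DMSO 5 h, 37 C; LiveBLAzer B/G FRET substrate 2.5 h RT; fluorescence intensity read.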

[18] = target: Peroxisome proliferator-activated receptor gamma (Homo sapiens) (UniProt P37231); experiment: qHTS assay to identify small molecule antagonists of the peroxisome proliferator-activated receptor gamma (PPARg) signaling pathway (AID 743191; calls by dose curve; also: series mostly up to about 63 µM; nearly all actives have a fitted effect of over 30% in size)
Procedure, shortened: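 Beta-lactamase reporter under UAS control in HEK293H PPARg-bla cells; compound treatment 17 h at 37C. Read-out: fluorescence intensity after 1 h room-temperature incubation with LiveBLAzer B/G FRET substrate.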

[19] = qHTS assay to identify small molecule antagonists of the thyroid receptor (TR) signaling pathway (AID 743065)
Procedure, shortened: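 Antagonism measured as loss of luciferase signal in GH3 cells stably carrying a TRE-luciferase reporter, co-treated with compound and T3 (1 nM final) for 23.5 h at 37 C. Viability was read in the same well by CellTiter-Fluor.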

Measured: Potency

Sequence of Aromatase (Homo sapiens) (P11511 whole entry, looked up): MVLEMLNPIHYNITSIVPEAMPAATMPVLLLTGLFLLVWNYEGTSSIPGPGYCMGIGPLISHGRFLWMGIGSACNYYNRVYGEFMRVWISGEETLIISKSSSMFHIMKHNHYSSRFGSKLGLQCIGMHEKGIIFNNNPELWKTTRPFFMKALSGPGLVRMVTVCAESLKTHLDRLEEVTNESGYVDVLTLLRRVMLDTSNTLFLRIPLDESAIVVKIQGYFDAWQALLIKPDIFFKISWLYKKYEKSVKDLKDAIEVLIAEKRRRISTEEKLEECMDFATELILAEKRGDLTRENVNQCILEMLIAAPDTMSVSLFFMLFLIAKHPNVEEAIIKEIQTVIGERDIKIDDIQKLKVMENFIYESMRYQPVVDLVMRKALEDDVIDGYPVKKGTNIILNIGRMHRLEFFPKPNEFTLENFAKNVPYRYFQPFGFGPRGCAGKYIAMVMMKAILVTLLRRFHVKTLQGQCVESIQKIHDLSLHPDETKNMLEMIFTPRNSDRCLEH
Sequence of Peroxisome proliferator-activated receptor gamma (Homo sapiens) (P37231 whole entry, looked up): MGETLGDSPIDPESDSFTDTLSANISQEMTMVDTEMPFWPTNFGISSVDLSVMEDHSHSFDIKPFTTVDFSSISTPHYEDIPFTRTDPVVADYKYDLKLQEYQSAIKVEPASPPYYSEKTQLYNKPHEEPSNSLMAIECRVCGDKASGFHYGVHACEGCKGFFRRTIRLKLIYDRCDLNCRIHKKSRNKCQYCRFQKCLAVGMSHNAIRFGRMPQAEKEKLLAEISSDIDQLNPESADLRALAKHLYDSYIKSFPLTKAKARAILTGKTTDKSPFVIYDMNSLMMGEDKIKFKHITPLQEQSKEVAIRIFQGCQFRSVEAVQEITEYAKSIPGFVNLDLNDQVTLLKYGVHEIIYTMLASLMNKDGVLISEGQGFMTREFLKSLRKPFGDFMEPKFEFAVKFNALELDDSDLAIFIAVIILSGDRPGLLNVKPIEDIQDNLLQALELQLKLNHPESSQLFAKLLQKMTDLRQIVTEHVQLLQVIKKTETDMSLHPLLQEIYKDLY
Sequence of Estrogen receptor (Homo sapiens) (P03372 whole entry, looked up): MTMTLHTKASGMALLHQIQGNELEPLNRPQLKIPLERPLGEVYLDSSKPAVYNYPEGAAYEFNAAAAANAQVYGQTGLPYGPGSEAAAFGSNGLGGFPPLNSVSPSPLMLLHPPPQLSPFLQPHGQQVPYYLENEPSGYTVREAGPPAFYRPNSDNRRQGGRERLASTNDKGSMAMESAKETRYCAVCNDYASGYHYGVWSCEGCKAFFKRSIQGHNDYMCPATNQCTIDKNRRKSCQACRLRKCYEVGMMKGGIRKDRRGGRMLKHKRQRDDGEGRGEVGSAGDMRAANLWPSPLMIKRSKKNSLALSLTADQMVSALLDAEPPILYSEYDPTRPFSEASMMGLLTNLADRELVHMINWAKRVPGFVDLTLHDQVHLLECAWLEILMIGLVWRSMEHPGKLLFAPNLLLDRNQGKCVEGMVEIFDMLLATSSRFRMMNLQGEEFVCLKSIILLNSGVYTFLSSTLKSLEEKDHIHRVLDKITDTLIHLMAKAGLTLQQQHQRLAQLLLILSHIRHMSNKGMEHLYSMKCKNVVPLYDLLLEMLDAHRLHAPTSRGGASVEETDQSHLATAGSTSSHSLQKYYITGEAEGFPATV
Sequence of Aryl hydrocarbon receptor (Homo sapiens) (P35869 whole entry, looked up): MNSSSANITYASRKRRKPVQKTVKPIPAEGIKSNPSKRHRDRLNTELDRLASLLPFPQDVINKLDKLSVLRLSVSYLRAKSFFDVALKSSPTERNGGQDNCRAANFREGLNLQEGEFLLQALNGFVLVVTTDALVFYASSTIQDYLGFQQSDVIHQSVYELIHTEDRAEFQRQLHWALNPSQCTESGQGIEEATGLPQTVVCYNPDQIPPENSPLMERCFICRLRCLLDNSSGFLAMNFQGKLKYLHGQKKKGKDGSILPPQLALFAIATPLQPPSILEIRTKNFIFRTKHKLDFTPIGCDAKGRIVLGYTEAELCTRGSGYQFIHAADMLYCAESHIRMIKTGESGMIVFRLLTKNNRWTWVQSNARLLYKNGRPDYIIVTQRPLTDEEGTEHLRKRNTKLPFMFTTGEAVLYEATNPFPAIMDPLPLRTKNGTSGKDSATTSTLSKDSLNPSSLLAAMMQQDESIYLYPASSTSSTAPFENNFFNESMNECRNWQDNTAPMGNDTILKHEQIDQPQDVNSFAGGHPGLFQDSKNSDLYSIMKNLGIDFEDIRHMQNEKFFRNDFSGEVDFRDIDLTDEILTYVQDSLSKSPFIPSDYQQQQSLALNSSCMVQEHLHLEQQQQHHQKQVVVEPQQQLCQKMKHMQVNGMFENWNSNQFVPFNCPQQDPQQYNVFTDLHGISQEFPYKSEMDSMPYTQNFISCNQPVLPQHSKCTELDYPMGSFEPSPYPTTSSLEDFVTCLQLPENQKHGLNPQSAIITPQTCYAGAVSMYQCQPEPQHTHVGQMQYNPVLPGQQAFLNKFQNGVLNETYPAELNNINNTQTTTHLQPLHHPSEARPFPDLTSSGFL

CC1(C)CO[C@@H](CC(=O)O)CN1
inactive: [1] | [2] | [3] | [4] | [5] | [6] | [7] | [8] | Aromatase (Homo sapiens) | [9] | [10] | [11] | [12] | [13] | [14]

NC(CSCC(=O)O)C(=O)O (configuration not stated)
inactive: [1] | [2] | [3] | [4] | [5] | [6] | [7] | [8] | Aromatase (Homo sapiens) | [9] | [10] | [11] | [15] | [12] | [16] | [14] | [17]

COc1cc(C(=O)N2CCCCCCC2)cc(OC)c1OC
inactive: [1] | [2] | [3] | [4] | [5] | [6] | [7] | [8] | Aromatase (Homo sapiens) | [9] | [10] | [11] | [15] | [18] | [12] | [16] | [13] | [14] | [17]

Brc1c(NC2=NCCN2)ccc2nccnc12
inactive: [1] | [19] | [2] | [4] | [8] | Aromatase (Homo sapiens) | [9] | [11] | [12] | [16] | [13] | [14] | [17]

CCOC(=O)CCC(C)=O
inactive: [1] | [2] | [3] | [4] | [5] | [7] | [8] | Aromatase (Homo sapiens) | [9] | [10] | [11] | [15] | [12] | [16] | [13] | [14] | [17]

CC(=O)OCC(CCn1cnc2cnc(N)nc21)COC(C)=O
inactive: [1] | [2] | [3] | [4] | [5] | [6] | [8] | Aromatase (Homo sapiens) | [9] | [10] | [11] | [15] | [18] | [12] | [16] | [13] | [14]

CC(=O)N(CC(O)CO)c1c(I)c(C(=O)NCCO)c(I)c(C(=O)NCC(O)CO)c1I (configuration not stated)
inactive: [1] | [19] | [2] | [8] | Aromatase (Homo sapiens) | [9] | [10] | [11] | [15] | [18] | [12] | [13] | [14] | [17]
